CYP2C19 act: activators of human cytochrome P450 2C19 | 96,000 tested, under 10 active | activation factor at 5 µM | AID 1025 | recombinant CYP2C19, luciferin-H EGE luminescence; active compounds read high; 0 = fully inhibited enzyme, 1 = untreated enzyme | P33261;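 active = activation factor of at least 2 at 5 µM in the primary screen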;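 note: 0 = wells with 2.5 mM tranylcypromine and 1 = vehicle-only wells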
CYP2C19 inhib: blocks human cytochrome P450 2C19; AID 778; CYP2C19 Supersomes, luciferin-H EGE luminescence, 30 min; 96,000 compounds, 21% hits; inhibition, % at 5 µM;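 active = CYP2C19 inhibition above a set limit at 5 µM in the primary screen, cut at about 50% in these data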;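 note: plate controls were negative control wells for no effect and 2.5 mM tranylcypromine positive control for full effect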
CYP2C9 inhib: inhibitors of human CYP2C9 | P11712 | CYP2C9 Supersomes, luciferin-H conversion, luminescence | inhibition, % at 5 µM | 96,000 compounds, 20% hits | AID 777;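 active = blocking of liver enzyme CYP2C9 beyond about 50% at 5 µM, limit read from the data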
Cav32 inh: human Cav3.2 channel inhibition, primary screen; O95180; Cav3.2-expressing cells, Fluo-4 calcium fluorescence FDSS; active compounds read low; B-score at 10 µM; 100,000 compounds, 4% hits;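 active = single-dose well whose peak fluorescence ratio is a statistical outlier from its plate by either plate-standardised score or position-corrected B-score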
Target sequence (O95180 whole entry, looked up): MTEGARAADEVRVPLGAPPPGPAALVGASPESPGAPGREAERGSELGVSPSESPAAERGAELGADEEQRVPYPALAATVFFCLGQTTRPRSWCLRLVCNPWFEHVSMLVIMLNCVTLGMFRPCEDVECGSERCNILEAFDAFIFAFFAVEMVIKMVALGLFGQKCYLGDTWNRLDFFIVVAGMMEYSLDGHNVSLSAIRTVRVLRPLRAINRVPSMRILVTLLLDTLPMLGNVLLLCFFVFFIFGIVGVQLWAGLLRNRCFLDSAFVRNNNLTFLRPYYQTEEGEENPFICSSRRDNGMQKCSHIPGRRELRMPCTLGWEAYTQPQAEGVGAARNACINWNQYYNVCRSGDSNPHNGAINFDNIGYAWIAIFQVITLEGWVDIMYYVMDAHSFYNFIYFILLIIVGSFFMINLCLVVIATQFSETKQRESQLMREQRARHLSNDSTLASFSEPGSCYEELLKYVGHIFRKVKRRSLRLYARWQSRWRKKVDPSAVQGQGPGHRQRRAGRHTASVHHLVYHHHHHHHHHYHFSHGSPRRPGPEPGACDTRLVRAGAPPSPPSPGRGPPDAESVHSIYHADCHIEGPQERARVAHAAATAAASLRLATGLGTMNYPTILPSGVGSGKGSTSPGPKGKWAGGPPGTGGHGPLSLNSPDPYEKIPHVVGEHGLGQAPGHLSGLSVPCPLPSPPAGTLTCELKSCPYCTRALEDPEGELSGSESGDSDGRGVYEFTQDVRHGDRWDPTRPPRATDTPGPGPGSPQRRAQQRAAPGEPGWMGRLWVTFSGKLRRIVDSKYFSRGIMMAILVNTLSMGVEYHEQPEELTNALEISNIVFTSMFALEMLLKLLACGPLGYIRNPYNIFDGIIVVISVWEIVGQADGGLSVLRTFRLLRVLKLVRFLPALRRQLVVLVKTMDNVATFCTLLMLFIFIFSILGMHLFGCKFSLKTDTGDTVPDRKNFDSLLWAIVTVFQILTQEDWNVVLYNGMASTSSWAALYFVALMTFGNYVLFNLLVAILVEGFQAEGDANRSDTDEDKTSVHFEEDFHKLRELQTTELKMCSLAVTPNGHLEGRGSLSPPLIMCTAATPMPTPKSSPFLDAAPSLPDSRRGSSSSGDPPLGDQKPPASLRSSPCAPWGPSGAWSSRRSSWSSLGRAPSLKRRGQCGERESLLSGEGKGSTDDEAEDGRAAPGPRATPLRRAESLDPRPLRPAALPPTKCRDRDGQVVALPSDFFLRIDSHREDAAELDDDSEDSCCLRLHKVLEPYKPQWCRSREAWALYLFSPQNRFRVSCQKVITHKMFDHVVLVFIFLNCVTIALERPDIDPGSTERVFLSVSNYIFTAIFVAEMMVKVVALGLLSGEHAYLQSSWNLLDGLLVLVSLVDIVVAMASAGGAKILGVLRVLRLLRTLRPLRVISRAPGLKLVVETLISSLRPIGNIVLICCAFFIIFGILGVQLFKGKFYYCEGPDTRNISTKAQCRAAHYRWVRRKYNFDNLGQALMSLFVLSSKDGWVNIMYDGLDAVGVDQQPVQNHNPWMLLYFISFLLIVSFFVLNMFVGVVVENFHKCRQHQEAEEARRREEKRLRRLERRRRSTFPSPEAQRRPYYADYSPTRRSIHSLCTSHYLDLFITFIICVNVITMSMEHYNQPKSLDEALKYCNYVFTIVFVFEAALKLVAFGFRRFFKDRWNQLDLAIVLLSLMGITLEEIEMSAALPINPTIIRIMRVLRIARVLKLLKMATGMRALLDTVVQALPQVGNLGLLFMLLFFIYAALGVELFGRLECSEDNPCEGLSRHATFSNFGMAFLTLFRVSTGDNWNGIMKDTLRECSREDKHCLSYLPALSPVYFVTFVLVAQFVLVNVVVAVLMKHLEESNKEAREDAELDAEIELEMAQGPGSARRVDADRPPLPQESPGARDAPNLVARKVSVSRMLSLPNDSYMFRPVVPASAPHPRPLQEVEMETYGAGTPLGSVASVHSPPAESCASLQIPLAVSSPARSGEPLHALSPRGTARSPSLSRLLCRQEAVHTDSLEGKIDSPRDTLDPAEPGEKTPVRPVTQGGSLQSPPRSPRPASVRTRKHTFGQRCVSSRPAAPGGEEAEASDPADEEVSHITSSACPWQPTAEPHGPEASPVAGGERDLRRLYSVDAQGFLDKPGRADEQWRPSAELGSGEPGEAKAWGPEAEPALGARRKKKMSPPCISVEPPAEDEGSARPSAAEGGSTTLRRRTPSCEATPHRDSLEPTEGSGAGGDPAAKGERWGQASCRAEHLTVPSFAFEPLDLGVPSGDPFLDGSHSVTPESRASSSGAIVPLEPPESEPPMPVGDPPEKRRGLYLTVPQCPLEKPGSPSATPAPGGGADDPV
CYP2C9 act: CYP2C9 (human) activation; P11712; recombinant CYP2C9, luciferin-H conversion, luminescence; active compounds read high; factor 1 = untreated enzyme, 0 = blocked; activation factor at 5 µM; 96,000 compounds, 1.4% hits; AID 1024;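 active = activation factor of 2 or more for CYP2C9 at a 5 µM dose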;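 note: 0 = sulfaphenazole-blocked wells and 1 = vehicle-only wells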
* marks the source's active call; other numbers are inactive results; / = not tested or not shown. An excerpt weighted towards active compounds, which were near 27% of everything screened.

SMILES	CYP2C19 act	CYP2C19 inhib	CYP2C9 inhib	Cav32 inh	CYP2C9 act
CCOC(=O)c1c(-c2ccco2)csc1NC(=O)CSc1nnc(N)s1	0.8	20	57*	-1.2	0.4
CN(C)S(=O)(=O)c1cc([N+](=O)[O-])ccc1N1CCCCCC1	0.5	47	48	-2.8	0.5
O=C(Oc1nsnc1N1CCOCC1)c1ccccc1	0.4	64*	37	-0.43	0.6
CCn1nc(C(=O)OC(C(=O)c2c[nH]c3ccccc23)c2ccccc2)c2ccccc2c1=O (stereo not given)	0.7	34	74*	-3.5	0.3
O=C(NCCc1ccccc1)C(=O)NN=C1CCCC1	1.1	-7	-2	/	1
O[C@@H]1C2CCCC1[C@]1(O)CCCCC1C2 (stereo not given in full)	0.9	11	62*	/	0.4
CCOc1ccc2c(c1)C(c1ccccc1)=NNC(c1ccccc1)=N2	/	/	/	0.51	/
O=S1(=O)N=C2CCCCCN2C(c2ccncc2)N1 (stereo not given)	1	-4	-13	-0.61	1.1
COc1cccc(-c2csc(N3CCN(C(=S)Nc4ccccc4)CC3)n2)c1	1	3	2	-0.056	1
CCn1c(=O)c2c3c(sc2n2c(=S)[nH]nc12)CCC3	0.2	80*	97*	3.6*	0
Cc1cc(-c2cc(C(=O)NCc3ccccc3)on2)nc(S(C)(=O)=O)n1	/	/	/	1.1	/
Cc1ccc(S(=O)(=O)Nc2cccc(NC(=O)CN3CCCCC3)c2)cc1	0.1	92*	92*	0.7	0.1
CCCn1c(SCC(=O)c2ccc(CC)cc2)n[nH]c1=O	1	0	11	-0.85	0.9
CCCOc1ccc(C(=O)N2CCCc3ccccc32)cc1	0.1	93*	69*	0.82	0.3
COc1ccccc1NC(=O)C1C2C=CC(O2)C1C(=O)O (stereo not given)	1	4	8	0.81	0.9
FC(F)(F)c1cc(-c2ccccc2)nc(NCc2cccnc2)n1	0.1	93*	73*	-1.2	0.3
Cc1cc(NC(=O)CN2C(=O)C3CC=CCC3C2=O)no1 (stereo not given)	1.1	-9	-18	0.21	1.2
CCOc1ccccc1NC(=O)Cn1c(=O)c2ccccc2n(CC)c1=O	/	/	/	-0.44	/
CC(NC(=O)c1ccccc1)C(c1cccs1)N1CCOCC1 (stereo not given)	0.4	57*	45	-0.49	0.6
CCC(C)(C)NC(=O)C(c1ccc(C)cc1)N(Cc1ccco1)C(=O)CCC(=O)Nc1nccs1 (stereo not given)	1.1	-6	8	-4.8*	0.9
Cc1ccc(S(=O)(=O)Cn2nnnc2C(c2ccccc2)N2CCN(c3ncccn3)CC2)cc1 (stereo not given)	0	98*	94*	-0.9	0.1
CN(C)c1nc(OCCNC(=O)Nc2ccccc2)nc(N(C)C)n1	0.3	73*	47	-0.72	0.5
CC(C)CCN(C)C1CCN(C(=O)Nc2c(F)cccc2F)CC1	1	2	3	-1.3	1
CCc1ccc(C(=O)NCC2COc3ccccc3O2)o1 (stereo not given)	0.1	92*	58*	-0.045	0.4
CCOc1ccc(C(=S)N2CCOCC2)cc1OCC	1.2	-17	-44	0.055	1.4
SMILES	CYP2C19 act	CYP2C19 inhib	CYP2C9 inhib	Cav32 inh	CYP2C9 act
CCOC(=O)C1=C(C)Nc2nnnn2C1c1ccc(OC)c(Br)c1 (stereo not given)	0.6	40	67*	-2.1	0.3
COc1cccc(N2CC(C)Cn3c2nc2c3c(=O)n(CCN3CCOCC3)c(=O)n2C)c1 (stereo not given)	1.1	-7	-1	0.31	1
COC(=O)c1oc2c(c1C)C1(CCC2)SCCS1	0.5	49	17	-4.2	0.8
N=C1C(=O)OCC1c1cc(Cl)ccc1NC(=O)Nc1ccccc1 (stereo not given)	/	/	/	-0.36	/
CCn1c(N2CCN(C(=S)NCCc3ccccc3)CC2)nc2ccccc21	0.4	56*	37	-3.2	0.6
Cc1nn(-c2ccccc2)c(Cl)c1C1C(C#N)=C(N)Oc2n[nH]c(C)c21 (stereo not given)	0.2	83*	78*	1.1	0.2
COc1c2ccc(C(=O)NCCCCc3ccccc3)cc2nn1C	0.9	11	4	0.59	1
CC1=NN(c2ccccc2)C(=O)/C1=C/c1cc2cc(C)ccc2nc1N1CCCCC1	0.3	67*	81*	1.4	0.2
O=C(c1n[nH]c2c1CCCC2)n1ccnc1	0.8	16	52*	0.29	0.5
Cc1cc(/C=C(\C#N)C(=O)NCc2cccs2)c(C)n1-c1ccccc1F	1	0	2	-4.8*	1
O=C(Nc1cc(C(F)(F)F)ccc1N1CCOCC1)c1cccc(F)c1	0.2	83*	4	-0.02	1
Cc1ccc(NCCNc2ccc(C)cc2)cc1	0	100*	12	-0.49	0.9
COc1ccc(-c2cc(C(=O)NCCN3CCOCC3)c3ccccc3n2)cc1	0.8	24	52*	1.4	0.5
COc1cc(O)c(C(CC(=O)N2CCCC(C)C2)c2cc(OC)c(OC)c(OC)c2)c(OC)c1 (stereo not given)	/	/	/	0.46	/
CC(C)CNC(=O)C1CC(=O)OC12CCCCC2 (stereo not given)	1	-2	3	-0.098	1
Cc1nc(N2CCN(C(=O)c3ccco3)CC2)c2c3c(sc2n1)CCC3	0.1	86*	86*	0.29	0.1
CCOC(=O)C1=C(C)Nc2nc3ccccc3n2C1c1ccccc1 (stereo not given)	0.9	8	16	-0.3	0.8
Cc1ccccc1Sc1c(C#N)c(-c2ccccc2)nn1C	0.8	18	27	-2.3	0.7
CCC(C)c1cc(S(=O)(=O)N2CCOCC2)ccc1OC (stereo not given)	0.3	69*	-29	-0.82	1.3
OC(CN1CCN(c2ccccn2)CC1)Cn1c2ccc(Cl)cc2c2cc(Cl)ccc21 (stereo not given)	0.8	21	-5	-1.4	1
CCCNS(=O)(=O)c1ccc(Oc2ncc(C(F)(F)F)cc2Cl)cc1	0.1	87*	67*	-3.6	0.3
O=C(COc1ccccc1)N(CCc1ccccc1)c1nc(-c2ccc(F)cc2)cs1	1	3	81*	/	0.2
CCCOc1ccc(C(C)=O)cc1CSc1nc(O)cc(=O)[nH]1	0.9	9	75*	1.4	0.3

Assay outcomes deposited in PubChem by several laboratories.
